Most compounds without a hit are left out; they make up all but 10% or so of the library.
NS1 function inh: inhibitors of influenza NS1 protein function; actives 0.4% (n = 270,000); Potency, µM (top dose mostly 46.1 µM), for inactives: at the top dose activity, positive = more growth; AID 2326; calls by dose curve; further: actives are rising curves; nearly all actives have a fitted effect of over 50% in size
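S. cerevisiae expressing influenza A NS1, grown in glucose, washed, then diluted 1:100 into pH 6.0 -URA galactose medium with 23 nl compound. Growth recovery read as OD600; NS1-free strain serves as control.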
SARS PLP yeast: inhibitors of SARS-CoV papain-like protease in yeast. S. cerevisiae expressing SARS-CoV PLpro, growth rescue. Potency, µM (highest dose often 32.9 µM), for the others: top-dose activity, positive = growth rescue, actives largely listed as activators. actives 0.19% (n = 330,000); calls by dose curve; further: 0% is about no effect; nearly all actives have a fitted effect of over 55% in size
Pf growth 96h: P. falciparum growth inhibition at 96 hours. Potency, µM (top dose mostly 28.7 µM), for the others: top-dose activity change, negative = inhibition, usual class: inhibitors. P. falciparum luciferase reporter growth, 96 h. actives 6.9% (n = 320,000). AID 504834; further: on the % scale 0 is the no-effect control and ±100 the full control effect
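Two parasite generations (96 h, 37 C, 5% CO2) of compound exposure in infected erythrocytes (0.05% parasitemia, 2% hematocrit). Luciferase-reporter P. falciparum; decreased luminescence indicates inhibited growth, aimed at apicoplast-acting delayed death.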
Pf growth 48h: inhibits P. falciparum growth in the first generation, 48 h; P. falciparum luciferase growth in erythrocytes, 48 h; Potency, µM (highest dose often 28.7 µM), for the others: at the top dose activity change, negative = inhibition, hits mostly inhibitors; actives 5.9% (n = 310,000); AID 504832; further: on the % scale 0 is the no-effect control and ±100 the full control effect
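Growth was read as firefly luciferase luminescence after a 48 h, 37 C, 5% CO2 exposure of compounds to reporter-bearing P. falciparum cultures (0.1% parasitemia, 2% hematocrit final) in Albumax-supplemented RPMI 1640.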
Numbers without * were called inactive; i = inactive; u = inconclusive; x = not tested or not shown; [ ] = remark or other dose. Unless noted, the call rests on the fitted dose curve; in most records, active means well fitted inhibition curve with a large enough effect; inconclusive means small, poorly fitted or top-dose-only effect, or another doubt; inactive means no such curve, though single readings can be large or run the other way. Potency means the concentration at half of the fitted maximal effect.

SMILES | NS1 function inh | SARS PLP yeast | Pf growth 96h | Pf growth 48h
O=C(c1cnn(C(=O)c2ccco2)c1)c1cc(F)ccc1O | x | -0.3% | x | x
CC1(OC(=O)C2CCCC2)C(=O)C=C2C=C(c3ccsc3)N(Cc3ccccc3)C=C2C1=O (stereo unspecified) | 7.5% | -0.3% | u | 11.7µM*
NCCCCNS(=O)(=O)c1cccc2c(Cl)cccc12 | -2.7% | x | x | x
CCOC(=O)CN(C(=O)Cn1nnc(-c2ccc(C)cc2)n1)C(CC)C(=O)NC1CCCC1 (stereo unspecified) | -7.3% | -2.4% | x | u
Cc1noc(C)c1C(=O)Nc1ccc(F)cc1 | x | 1.2% | 19.7% | 12.5%
CCc1cc(Cn2nc(-c3ccccc3)cc2C(=O)NCc2ccccc2OC)on1 | x | -13.2% | u | 10.4µM*
N#Cc1cc(C(=O)c2ccccc2O)cn(-c2ccc(Cl)cc2)c1=O | x | -2.0% | 32.2%[5.75 µM] | u
O=C(Nc1ccc(F)cc1)Nc1ccc2c(c1)CCC2 | -1.6% | 0.3% | 178.0% | 2.6%
COc1ccc(CN2CCNC(=O)C2CC(=O)NCC2CCOCC2)c(C)c1C (stereo unspecified) | 2.6% | -2.9% | 67.3% | 15.5%
Cc1ccc(Cl)cc1N(Cc1ccc(C(=O)NCc2cccnc2)cc1)S(=O)(=O)c1ccccc1 | -3.7% | 4.7% | 13.1µM* | u
COc1cc(NCC(=O)Nc2cccc(S(=O)(=O)N3CCCCC3)c2)cc(OC)c1OC | x | -1.9% | u | 1.85µM*
Cc1cccc(-n2cc(CNCCc3nc(C)cc(C)n3)c(-c3cccc(F)c3)n2)c1 | 1.2% | -1.8% | -14.1% | u
Cc1ccc(S(=O)(=O)c2nc(S(=O)(=O)c3ccc(C)cc3)c(NCc3ccco3)s2)cc1 | 9.3% | 2.8% | 13.1µM* | u
O=C(CNc1ccccc1N1CCCC1=O)Nc1cc(C(F)(F)F)ccc1-n1cncn1 | x | 2.5% | 30.4% | 31.0%
Cn1nnc(NC(=S)NC(=O)c2cc(Cl)ccc2Cl)n1 | -73.2% | 3.3% | 4.15µM* | 8.28µM*
CCOC(=O)c1cnc2c(OC)cccc2c1N1CCN(c2ccccc2OC)CC1 | -44.9% | -10.5% | 12.0% | 7.38µM*
COc1ccc(C)cc1NC(=O)c1ccc(CN2CCc3ccccc3C2)cc1 | -7.0% | -4.7% | 0.7% | -15.2%
O=C(Nc1cccc(S(=O)(=O)N2CCOCC2)c1)C1=NN(c2ccccc2)C(=O)CC1 | -9.2% | 0.7% | -22.8% | u
CC(C)CC[n+]1ccn(-c2nc3ccccc3nc2[N-]S(=O)(=O)c2ccc(Cl)cc2)c1 | 0.6% | -0.8% | u | -22.5%
O=C(c1ccccc1)[C@@H]1[C@@H](C(=O)c2ccc(F)cc2)[C@@]2(C(=O)Nc3ccccc32)[C@H]2c3ccccc3C=CN12 | 26.8% | 19.9% | u | 14.7µM*
Cc1c(Cl)ccc2c(C(=O)Nc3cc(C(C)(C)C)on3)cc(-c3ccccn3)nc12 | 12.6% | -7.5% | 2.08µM* | 0.0%
CC(C(=O)N1CCN(C(=O)c2ccco2)CC1)N1C(=O)NC2(CCCCC2C)C1=O (stereo unspecified) | x | 1.9% | -22.4% | -4.8%
COc1ccc(/C=C/C(=O)c2cc(Br)ccc2OC(=O)c2ccco2)cc1OC | u | -6.5% | 19.7% | 11.7µM*
COc1ccc(CN(C(=O)Cc2cccs2)C(C(=O)NC2CCCC2)c2ccncc2)cc1 (stereo unspecified) | -31.5% | -11.7% | 14.7µM* | u
CNC(=S)NNC(=O)c1oc2nc(-c3ccccc3)cc(C)c2c1N | 2.4% | -3.2% | -2.7% | 10.9%
SMILES | NS1 function inh | SARS PLP yeast | Pf growth 96h | Pf growth 48h
CCn1c(NC(=O)/C=C/c2ccc(F)cc2)nc2ccccc21 | -82.1% | -10.2% | u | 11.7µM*
COc1ccc(C2CC(c3cccs3)=NN2S(C)(=O)=O)cc1OC (stereo unspecified) | 5.4% | 0.4% | 5.7% | -9.6%
O=C(NCC1CCCO1)c1ccc2c(c1)N(Cc1ccccc1)C(=O)CS2=O (stereo unspecified) | -3.0% | 3.8% | -16.1% | u
CCOC(=O)c1c(NC(=S)NC)sc2c1CC(C)(C)SC2 | 1.0% | 15.8% | -101.6% | 4.15µM*
COc1ccc([C@@H]2CC=C(C(=O)O)[C@H](c3ccccc3)N2S(=O)(=O)c2ccc(C)cc2)cc1OC | x | -1.2% | u | u
O=C(N/N=C\c1ccc([N+](=O)[O-])o1)c1ccc(O)cc1 | x | x | -101.5%[12.8 µM] | 2.28µM*
C=CC(N)CCC(=O)O (stereo unspecified) | -11.8% | x | 20.7% | 0.2%
CCC1Nc2ncnc(N3CCCCC3)c2N(Cc2ccc(C)cc2)C1=O (stereo unspecified) | x | 6.5% | x | x
Cc1sc(NC(=O)c2ccccc2)c(C(c2ccc(Cl)cc2)N2CCN(CCO)CC2)c1C (stereo unspecified) | -11.9% | 1.5% | 8.28µM* | 8.28µM*
Cc1snc(SCc2ccc(Cl)cc2)c1C#N | -5.1% | -5.3% | 9.3% | 1.2%[0.00184 µM]
CCN(CC(=O)Nc1c(F)cccc1F)C(=O)c1cc(C)oc1C | x | -4.1% | 3.7% | u
Cc1cc(C(=O)C(=O)NC(C)C)c(C)n1-c1ccc([N+](=O)[O-])cc1 | 0.0% | 3.2% | u | 7.38µM*
O=C(COC(=O)c1cc(S(=O)(=O)N2CCCCC2)ccc1N1CCOCC1)NCCc1ccc(F)cc1 | u | 4.2% | u | u
CC1(C)Cc2c(cnn2-c2cccc(F)c2)C(NC(=O)c2ccc[n+]([O-])c2)C1 (stereo unspecified) | -5.2% | -0.2% | 0.0% | 2.8%
CCOC(=O)c1ccc(Nc2nc(N)c3cc(OC)c(OC)cc3n2)cc1 | 5.4% | -0.2% | -4.2% | 1.04µM*
COc1ccc(-n2nc(C(=O)NCC(=O)NCCCN3CC(C)CC(C)C3)c3ccccc3c2=O)cc1Cl (stereo unspecified) | -5.3% | 0.8% | 28.8% | 6.57µM*
COCC(=O)Nc1ccc(N2CCOCC2)c(S(=O)(=O)Nc2ccccc2OC)c1 | x | 2.5% | x | x
COCC(C)n1c(SCC(=O)N(C)C2CCS(=O)(=O)C2)nc2ccccc2c1=O (stereo unspecified) | 3.4% | 3.4% | -2.8% | 6.2%
COc1cc(C)c(Cl)cc1S(=O)(=O)N1CCSC1 | -1.1% | -4.6% | 11.7µM* | -3.2%
O=C(Nc1c(C(=O)N2CCOCC2)oc2ccccc12)c1ccccc1Cl | -22.0% | 0.0% | -1.5% | -7.0%
CN(C1CCCC1)C1CCN(C(=S)Nc2cc(F)cc(F)c2)CC1 | x | -4.2% | u | u
CCOc1ccc(NC(=O)CN(C)C(=O)CCNC(=O)c2ccco2)cc1OCC | x | 7.8% | -0.7% | -21.3%
COc1ccc([N+](=O)[O-])cc1N(CC(O)CN(CC(C)C)CC(C)C)S(=O)(=O)c1ccccc1 (stereo unspecified) | 1.3% | -2.3% | u | 9.28µM*
COc1ccc(/C=C/c2cccc[n+]2C)c(O)c1 | -3.7% | 13.3% | 186.9% | u
Cc1ccc(S(=O)(=O)/N=C2\C=C(Nc3ccc(O)cc3)C(=O)c3ccccc32)cc1 | x | -0.8% | x | x
O=C(NC1CCCCCCC1)c1ccc2c(c1)N(Cc1ccc(F)cc1)C(=O)CS2=O (stereo unspecified) | 0.0% | 11.9% | u | 11.7µM*

Bioassay records: PubChem BioAssay, National Center for Advancing Translational Sciences (NCATS)
